The structures appear in SMILES notation. Results filed as inconclusive are left out. Calls of active or inactive are those of the source. How the source made its calls: active means hit-call score of the fitted dose curve at least 0.9, where 1 is the maximum; inconclusive means response in the unintended direction; inactive means score below 0.9.

This is an account of results in PubChem BioAssay AID2284061 (EPA ToxCast).

Chain of human Akt3 (PKBgamma) AGC Kinase, AKT3 (gene 10000) (Q9Y243 whole entry, looked up): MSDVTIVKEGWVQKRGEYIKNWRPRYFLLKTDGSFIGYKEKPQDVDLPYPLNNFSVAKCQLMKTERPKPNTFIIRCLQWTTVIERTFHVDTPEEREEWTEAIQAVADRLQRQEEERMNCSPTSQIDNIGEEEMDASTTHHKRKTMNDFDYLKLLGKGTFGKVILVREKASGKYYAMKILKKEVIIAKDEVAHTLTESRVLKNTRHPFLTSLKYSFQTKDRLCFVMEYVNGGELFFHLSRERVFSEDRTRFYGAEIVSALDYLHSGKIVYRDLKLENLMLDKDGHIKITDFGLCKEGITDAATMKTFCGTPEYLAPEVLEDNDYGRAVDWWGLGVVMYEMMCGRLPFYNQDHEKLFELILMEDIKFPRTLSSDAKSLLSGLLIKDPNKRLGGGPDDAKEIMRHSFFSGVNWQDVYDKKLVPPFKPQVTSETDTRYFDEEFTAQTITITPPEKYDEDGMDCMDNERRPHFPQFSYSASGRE

This assay has as its target human Akt3 (PKBgamma) AGC Kinase, AKT3 (gene 10000) (UniProt Q9Y243). Description: ERF_FR_ENZ_hAKT3: Eurofins (ERF) Enzymatic Radiometric [Km ATP] KinaseProfiler LeadHunter Assay for human Akt3 (PKBgamma) AGC Kinase. The method, then: ERF_FR_ENZ_hAKT3 is a biochemical, single-readout assay that uses extracted gene-proteins in a cell-free assay. Measurements were taken 0.5 hour after chemical dosing in a 96-well plate. See Akt3 (PKBgamma) Human AGC Kinase Enzymatic LANCE Assay [Km ATP], Cerep.ERF_FR_ENZ_hAKT3 is an assay component calculated from the ERF_FR_ENZ_hAKT3 assay. It is designed to measure enzyme activity using a type of enzyme reporter as detected by fluorescence intensity with LANCE technology.Data from the assay component ERF_FR_ENZ_hAKT3 was analyzed at the assay endpoint, ERF_FR_ENZ_hAKT3, in the positive analysis fitting direction relative to DMSO as the negative control and baseline of activity. Using a type of enzyme reporter, loss-of-signal activity can be used to understand changes in enzymatic activity as they relate to gene AKT3. To generalize the intended target to other relatable targets, this assay endpoint is annotated to the kinase intended target family, where the subfamily is serine/threonine kinase.
PKBb (h) is incubated with 8 mM MOPS pH 7.0, 0.2 mM EDTA, 30 uM […], 10 mM MgAcetate and [g- 33P]-ATP (specific activity and concentration as required). The reaction is initiated by the addition of the Mg/ATP mix. After incubation for 40 minutes at room temperature, the reaction is stopped by the addition of phosphoric acid to a concentration of 0.5%. […]
Take `O=C(/C=C/c1ccc(O)cc1)CC(=O)/C=C/c1ccc(O)cc1`: the call was inactive.
With `COc1cc(CCC(=O)CC(=O)CCc2ccc(O)c(OC)c2)ccc1O`, the compound was classed as inactive.
